TGFb inhibitor – TGF-b pathway inhibition; HepG2 CAGA-GFP TGF-b/SMAD3 reporter, GFP fluorescence, 18 h; TGF-beta stimulated, 500 pg/mL final; Potency, µM (titrated, usually from 46.1 µM), for inactives: at the highest dose activity, negative = inhibition, actives largely listed as inhibitors; hit rate 1.2% among 410,000; AID 588855; note: potency is the fitted concentration of half-maximal effect; % is set by controls: 0 for no effect and ±100 for the full control effect; nearly all actives have a fitted effect of over 65% in size
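Inhibition was scored as loss of TGF-beta-induced (500 pg/mL final, 18 hours, 37 degrees C) GFP in HEPG2 cells carrying a CAGA-GFP reporter, in DMEM with 1% FBS. Well GFP was summed per cell; Activity was normalised to unstimulated and stimulated DMSO wells, then concentration-response fitting.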
ATXN2 expr inh – reduces ATXN2 reporter expression in HEK-293 cells | HEK-293 ATXN2-luciferase reporter, luminescence, 24 h | Potency, µM (titrated, usually from 57 µM), for inactives: top-dose activity change, negative = inhibition, most hits filed as inhibitors | hit rate 0.72% among 360,000 | AID 1745845; note: potency is the fitted concentration of half-maximal effect; % is set by controls: 0 for no effect and ±100 for the full control effect; nearly all actives have a fitted effect of over 55% in size
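ATXN2-luciferase reporter cells (luciferase flanked by upstream and downstream ATXN2 gene portions) were treated 24 h at 37 °C with compounds at up to 57 uM. SteadyGlo luminescence gave expression; GF-AFC fluorescence gave viability.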
DRD3 antagonist – D3 dopamine receptor (human) antagonism | D3R cells, DiscoveRx beta-arrestin luminescence, antagonist mode; hits give low values | max response, negative = inhibition, % | hit rate 2.5% among 360,000 | AID 652054; in the data active = max response below about -50%; inconclusive = no clear call, values can overlap the other calls; note: % is set by controls: 0 for no effect and ±100 for the full control effect
Target sequence (P35462 whole entry, looked up): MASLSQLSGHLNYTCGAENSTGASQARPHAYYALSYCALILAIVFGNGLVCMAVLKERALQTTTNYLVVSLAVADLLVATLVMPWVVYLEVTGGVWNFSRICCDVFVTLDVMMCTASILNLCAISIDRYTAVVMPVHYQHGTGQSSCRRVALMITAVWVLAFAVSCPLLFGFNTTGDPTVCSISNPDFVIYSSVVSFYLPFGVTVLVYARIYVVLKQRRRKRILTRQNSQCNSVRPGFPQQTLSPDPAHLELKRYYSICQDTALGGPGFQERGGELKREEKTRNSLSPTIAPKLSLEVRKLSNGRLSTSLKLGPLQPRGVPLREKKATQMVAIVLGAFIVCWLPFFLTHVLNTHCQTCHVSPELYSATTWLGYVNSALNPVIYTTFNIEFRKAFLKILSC
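Cells expressing the human receptor were seeded at 1500 cells/well, incubated overnight at 37 degrees C in 5% CO2, then exposed to library compounds with dopamine controls for 90 minutes at 37 degrees C before luminescent detection.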
S2 tox – cell viability loss in ATXN counter-screen. S2 cells (HEK-293 line with an ATXN2-luciferase reporter) viability, CellTiter-Fluor protease fluorescence, 24 h. Potency, µM (top dose mostly 56.7 µM), usual class: cytotoxic. hit rate 0.49% among 400,000. AID 651635; note: potency is the fitted concentration of half-maximal effect; nearly all actives have a fitted effect of over 40% in size
HepG2 viability – counter-screen for TGF-b inhibitors: cytotoxicity in HepG2 cells | HepG2 CAGA-GFP viability, ATP luminescence, 18 h | Potency, µM (titrated, usually from 46.1 µM), inactives show at the top dose activity change, negative = cytotoxicity, actives largely listed as cytotoxic | hit rate 0.76% among 410,000; note: potency is the fitted concentration of half-maximal effect
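CellTiter-Glo luminescence gave cytotoxicity after 18 hours at 37 degrees C. The cells were HepG2 CAGA-GFP in 1% FBS DMEM, stimulated with 500 pg/mL TGF-beta after compound addition. %Activity was normalised to no-cell wells (complete cell-killing) and DMSO (no toxicity), and curves were fitted and classified.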
D3 ag – agonists of human D3 dopamine receptor; hit rate 0.58% among 410,000; P35462; D3R DiscoveRx beta-arrestin cells, luminescence, 90 min; AID 652048; max activation, %; in the data active = max activation above about 30%; note: 0% is about no effect
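Agonist mode: compounds and dopamine controls were applied to plated cells for 90 min at 37 degrees C after an overnight attachment at 1500 cells/well. Luminescent read-out followed 30 - 60 minutes at room temperature with DiscoveRx detection reagent.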
An asterisk follows results filed as active; i = inactive; ? = inconclusive; · = not tested or not shown; ! = not confirmed by another sample. This is a sample that favours compounds with a hit; in the whole collection about 4.8% have one here. Unless noted, calls come from the whole dose curve; as a rule, active = well fitted curve in the direction sought with a large enough effect; inconclusive = small, poorly fitted or top-dose-only effect, or another doubt; inactive = no such curve, though single readings can be large; an effect the other way counts as inactive or inconclusive.

SMILES	TGFb inhibitor	ATXN2 expr inh	DRD3 antagonist	S2 tox	HepG2 viability	D3 ag
CCOc1ccccc1-c1noc(CSc2nnc(-c3ccncc3)n2-c2ccc(F)cc2)n1	-7%	-18%	·	i	-29%	2
COC1=CC(=O)c2ccccc2C1=O	1.4µM*	28µM*	-71*	i	2.2µM*	-38
COc1ccc(CCNC(=O)CCCn2c(=O)c3ccccc3n(Cc3ccccc3)c2=O)cc1OC	-17%	?	·	i	-7%	5
OC(COCc1ccc(Cl)cc1)CN1CCN(CC(O)COCc2ccc(Cl)cc2)CC1 (configuration not stated)	0%	?	20	?	-43%	-5
COc1ccc(NS(=O)(=O)c2ccc3[nH]c(=O)ccc3c2)cc1OC	8%	3%	·	i	8%	-18
O=C(OCc1ccccc1)N1CCN(/[N+]([O-])=N/Oc2ccc([N+](=O)[O-])cc2[N+](=O)[O-])CC1	?	·	·	·	-108%	·
Cc1ccc2oc(=O)c3cnn(CC(=O)NCCCOC(C)C)c3c2c1	0%	0%	-84*	i	-16%	2
CN1Cc2cccc3c2C(Cc2ccccc2S3)C1 (configuration not stated)	?	-10%	-64*	i	-37%	-9
Oc1cc(NCCc2cccnc2)cc2cccnc12	?	40µM*	·	?	11µM*	·
COc1ccccc1NC(=O)c1c(-c2ccc(C)cc2)nnc2ccccc12	-4%	·	·	·	-2%	-6
CC(C)C[C@H](NC(=O)c1[nH]cnc1C(=O)Nc1ccc(CNC(=O)OC(C)(C)C)cc1)C(=O)OC(C)(C)C	?	0%	73	·	-55%	-1
CCN(CC)CCNC(=O)CCc1c(C)nc2c(c(C)nn2-c2ccc(C)cc2)c1C	?	?	-50*	i	-81%	-10
COc1ccc(CC(=O)Nc2nc(-c3ccc(OC)c(OC)c3)cs2)cc1OC	-14%	22µM*	49	?	-20%	26
CSc1ccc(CNC(=O)c2cc3c(=O)n(Cc4ccco4)ccc3nc2C)cc1	11µM*	·	·	·	-43%	7
CC(C=CC=C(C)C=CC1=C(C)CCCC1(C)C)=CC=CC=C(C)C=CC=C(C)C=CC1=C(C)CCCC1(C)C	·	9%	·	·	·	·
O=c1c(Cl)c(N2CCCCC2)cnn1-c1nc2ccccc2[nH]1	-1%	?	40	i	-41%	6
Cc1[nH]n(-c2ccccc2)c(=O)c1N=Nc1nccs1	?	22µM*	?	·	-27%	-28
Cc1nn(C(=O)c2ccccc2)c(C)c1Sc1ccc(Cl)cc1	?	25µM*	·	28µM*	-50%	-2
CCOc1ccc(NC(=O)Cc2c(O)c3ccccc3[nH]c2=O)cc1	6%	-1%	-63*	i	-16%	-13
CCCCCCCCn1cnc2c(N)c(C)c(C)cc21	?	-35%	-5	i	20µM*	5
CCCCC(=O)Nc1ccc2c(c1)nc(CCN1CCN(c3ccccn3)CC1)n2C	-14%	6%	-28	i	-4%	44*
C#CCN(C[C@@H]1[C@@H](OC(=O)NC2CCCC2)[C@@H](OC(=O)NC2CCCC2)Cn2c(=O)ccc(=O)n21)S(=O)(=O)c1ccc(C)cc1	?	?	-64*	11µM*	-84%	-13
CCOc1ccc(NC(=O)c2ccccn2)cc1	?	10µM*	-14	i	-68%	-3
CC(CC(=O)Nc1cccnc1)c1ccccc1 (configuration not stated)	3%	3%	-11	i	0%	42*
O=C(CSc1c(Cl)cccc1Cl)N1CCC(c2nc3ccccc3s2)CC1	-12%	-30%	13	i	-2%	2
SMILES	TGFb inhibitor	ATXN2 expr inh	DRD3 antagonist	S2 tox	HepG2 viability	D3 ag
COc1ccc(S(=O)(=O)CC(=O)c2cc3cc(Br)ccc3oc2=O)cc1	13µM*	·	7	i	-61%	-1
Cc1cc(C)cc(OCC(=O)NC(Cc2c[nH]c3ccccc23)C(=O)O)c1 (configuration not stated)	1%	4%	·	i	6%	-1
N#CC(c1nc2ccccc2nc1N1CCCC1)S(=O)(=O)c1ccccc1 (configuration not stated)	-14%	-2%	6	?	-22%	8
COc1ccccc1Cc1c(-c2ccco2)nc2cc(C)c(Br)c(C)n12	·	30%	-107*	?	·	-16
COc1cc(/C=N/N2CCCCC2)cc([N+](=O)[O-])c1O	0%	4%	-65*	i	-25%	-11
Cc1ccc2c(CNCCc3ccco3)c(C(=O)O)n(Cc3ccc(F)cc3)c2c1	?	-14%	·	?	-18%	-5
CCc1nnc(NC(=O)c2cccc(C(=O)Nc3nnc(CC)s3)n2)s1	0.25µM*	?	6	?	-54%	5
Nc1ncnc2c1c(-c1cnc3[nH]ccc3c1)nn2C1CCCC1	·	19µM*	·	·	·	·
CCC(C)NC(=O)C1=CCN(S(=O)(=O)c2ccc(C)cc2)CC1 (configuration not stated)	3%	4%	4	i	-2%	1
Fc1cc(F)cc(-c2c(-c3ccccc3)ncc3ccc(F)cc23)c1	?	6%	-19	i	-19%	-16
Cc1ccc2oc(-c3ccc(C)c(NC(=O)COc4ccc(Cl)cc4C)c3)nc2c1	27%	·	·	·	-18%	·
Cc1ccc(S(=O)(=O)N(C)C)cc1NC(=S)NC(C)CCCC(C)C (configuration not stated)	18µM*	-18%	?	i	-34%	-13
CCCCOc1ccc(OC(=O)c2sc3ncn(Cc4cccc(F)c4)c(=O)c3c2C)cc1	8%	10%	·	i	0%	8
O=S(=O)(c1ccccc1)c1nc(-c2ccc(Cl)cc2)oc1NCCCN1CCOCC1	1%	-1%	?	?	32%	-13
O=C(Nc1ncc(SCCN2CCCC2)s1)[C@]1(c2ccc(S(=O)(=O)C3CC3)cc2)C[C@@H]1C1CCCCC1	·	27µM*	·	·	·	·
CCN(c1ccccc1)S(=O)(=O)c1ccc(OC)c(NC(=O)Cn2cnc3c2c(=O)n(C)c(=O)n3C)c1	2.8µM*	27%	-28	i	21%	-21
O=C1C(=O)N(C2CCN(S(=O)(=O)c3ccccc3)CC2)CCN1Cc1ccccc1	2%	6%	·	i	-4%	1
Cc1ccccc1[C@H](NC1c2ccccc2C=Cc2ccccc21)P(=O)(c1ccccc1)c1ccccc1	·	?	-56*	?	·	-5

Source: PubChem BioAssay
